Out of some 2,000 compounds screened, about 20 (1%) were called active. No rule for the calls is given here. Only a selection was taken, and actives are over-represented in it overall. Residues, ends and D or L forms follow the SMILES beside them. *: point of attachment. Boc = CC(C)(C)OC(=O)*; OBn = c1ccc(CO*)cc1
Target: Cystic fibrosis transmembrane conductance regulator (Homo sapiens) (UniProt P13569)
Test: correctors of F508del-CFTR surface localization, primary screen, imaging, HeLa, high-content microscopy, immunofluorescence (AID 1224864);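 also: HeLa cells stably expressing F508del-CFTR stained with 3G11 antibody against NBD1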;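 as to plasma membrane CFTR intensity: mean immunofluorescence in a thin cell-margin band taken as plasma membrane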
Conditions: PM immunofluorescence imaging, 24 h, at 10 µM, stronger effect = higher value, relative to vehicle wells set at 100; total CFTR intensity: measured here: total cellular F508del-CFTR signal

Sequence of Cystic fibrosis transmembrane conductance regulator (Homo sapiens) (P13569 whole entry, looked up, stated change not applied): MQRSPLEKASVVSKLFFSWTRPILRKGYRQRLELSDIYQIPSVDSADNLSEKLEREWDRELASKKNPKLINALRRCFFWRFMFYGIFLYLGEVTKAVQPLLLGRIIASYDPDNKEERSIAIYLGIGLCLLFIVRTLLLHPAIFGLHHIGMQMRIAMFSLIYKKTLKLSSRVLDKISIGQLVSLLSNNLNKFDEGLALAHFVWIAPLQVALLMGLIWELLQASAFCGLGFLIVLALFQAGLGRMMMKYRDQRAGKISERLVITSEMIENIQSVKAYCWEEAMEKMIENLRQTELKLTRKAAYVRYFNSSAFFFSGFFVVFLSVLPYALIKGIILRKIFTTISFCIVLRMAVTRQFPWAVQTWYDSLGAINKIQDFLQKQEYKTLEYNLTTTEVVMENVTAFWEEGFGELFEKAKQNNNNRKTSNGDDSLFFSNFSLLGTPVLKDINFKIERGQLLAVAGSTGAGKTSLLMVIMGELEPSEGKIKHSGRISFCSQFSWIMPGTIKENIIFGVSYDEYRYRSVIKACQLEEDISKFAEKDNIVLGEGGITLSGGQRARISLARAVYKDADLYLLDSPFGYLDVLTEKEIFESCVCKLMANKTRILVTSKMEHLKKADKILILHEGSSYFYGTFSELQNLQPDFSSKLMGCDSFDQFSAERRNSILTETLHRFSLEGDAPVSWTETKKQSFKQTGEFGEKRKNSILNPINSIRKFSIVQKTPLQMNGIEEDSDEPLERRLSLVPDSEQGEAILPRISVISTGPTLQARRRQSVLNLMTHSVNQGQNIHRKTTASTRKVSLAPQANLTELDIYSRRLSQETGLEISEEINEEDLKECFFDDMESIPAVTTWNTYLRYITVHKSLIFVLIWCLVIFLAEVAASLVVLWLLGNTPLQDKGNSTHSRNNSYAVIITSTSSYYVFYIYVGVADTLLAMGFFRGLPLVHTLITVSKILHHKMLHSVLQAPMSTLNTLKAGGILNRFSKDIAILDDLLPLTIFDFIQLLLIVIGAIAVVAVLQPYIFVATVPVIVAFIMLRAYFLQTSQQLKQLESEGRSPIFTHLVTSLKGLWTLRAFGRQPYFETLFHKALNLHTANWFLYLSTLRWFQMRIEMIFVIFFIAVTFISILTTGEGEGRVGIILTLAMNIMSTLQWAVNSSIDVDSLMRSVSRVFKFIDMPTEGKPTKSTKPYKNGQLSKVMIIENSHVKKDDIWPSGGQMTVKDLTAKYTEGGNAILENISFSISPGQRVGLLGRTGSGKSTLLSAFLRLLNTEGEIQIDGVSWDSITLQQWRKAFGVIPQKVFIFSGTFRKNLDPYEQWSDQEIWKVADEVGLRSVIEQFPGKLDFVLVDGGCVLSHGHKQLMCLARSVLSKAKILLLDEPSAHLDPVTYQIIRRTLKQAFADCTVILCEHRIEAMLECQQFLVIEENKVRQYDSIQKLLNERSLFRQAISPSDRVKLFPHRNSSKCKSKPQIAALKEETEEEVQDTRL

SMILES	plasma membrane CFTR intensity	total CFTR intensity
CC(=O)N1CC23C=CC(CC2CC12CCCCCC2)O3 (stereo not given)	73% (inactive)	77%
Cc1cc(O)c2/c(=N/N)c(-c3csc(C)n3)coc2c1	69% (inactive)	71%
COc1cc(-c2nnc(-c3cccs3)o2)cc(OC)c1OC	96% (inactive)	87%
CCC(C(=O)OCCN(CC)CC)c1ccccc1 (stereo not given)	95% (inactive)	100%
COC1CCCCC1Nc1ccc(C)c(C)c1 (stereo not given)	80% (inactive)	82%
O=C(CCC1CCCN(C(=O)c2ccsc2)C1)NCc1ccc(F)c(F)c1 (stereo not given)	81% (inactive)	83%
N#C/C(C(N)=O)=c1/ccc2c(c1)N1C3=C(CCCC3)CC3CCCCC31N=2 (stereo not given)	109% (active)	123%
O=C(Nc1cccc(-c2nc3ncccc3o2)c1)c1ccccc1	68% (inactive)	72%
C[C@H]1O[C@H]1P(=O)(O)O	103% (inactive)	108%
O=C1C(=O)c2ccccc2C(O)=C1c1ccccc1F	70% (inactive)	75%
Cc1cc(OCC(=O)C(C)(C)C)c2c(C)c(C)c(=O)oc2c1	86% (inactive)	86%
O=c1c2[nH]c3ccccc3c2ncn1CCC1=CCCCC1	87% (inactive)	88%
CC(=O)Nc1cc(O)cc(O)c1	83% (inactive)	93%
COC(=O)c1cc(-c2ccc(C)o2)nc2ccccc12	96% (inactive)	99%
O=C(Oc1ccccc1)Oc1ccc2c(c1)oc(=O)c1ccccc12	120% (active)	140%
O=C(O)c1ccc(N2C(=O)/C(=C\c3ccccc3)N=C2c2ccccc2)cc1	78% (inactive)	78%
CCOC(=O)Cn1c(C)cc(=O)c2ccccc21	114% (inactive)	113%
CC(C)CC(NC(=O)C(NC(=O)OC(C)(C)C)C(C)C)C(=O)NC(CCC(=O)OCc1ccccc1)C(N)=O (stereo not drawn) (Boc-Val-Leu-Glu(OBn)-NH2; configuration not given here)	82% (inactive)	80%
Cc1ccc(CN2CCN(CCCc3ccccc3)CC2CCO)cc1 (stereo not given)	82% (inactive)	85%
O=C1C=CC(=O)C(C2=C3C(=O)N(CCc4ccccc4)CC(=O)N3CCC2)=C1	108% (active)	124%
NC12CC3CC(C1)CC(O)(C3)C2	89% (inactive)	91%
Cc1cccc2c(C(=O)O)cc(-c3cccnc3)nc12	94% (inactive)	93%
CC(COc1ccccc1)N(CCCl)Cc1ccccc1 (stereo not given)	78% (inactive)	80%
CCOC(=O)C1(CCCc2ccccc2)CCN(C2CCN(C(C)=O)CC2)CC1	94% (inactive)	101%
COc1ccc(C(=O)CC2OC(=O)c3c2ccc(OC)c3OC)cc1 (stereo not given)	118% (inactive)	115%
O=C(NCCO)c1ccc(Cl)c(Cl)c1	90% (inactive)	90%
O=C1CN(O)C=C2N=c3ccccc3=C2N1c1ccc([N+](=O)[O-])cc1	72% (inactive)	74%
CSCCC(NC(C)=O)C(=O)Oc1ccc2c3c(c(=O)oc2c1)CCCC3 (stereo not given)	80% (inactive)	80%

SMILES	plasma membrane CFTR intensity	total CFTR intensity
CN(CCCN1CCOCC1)Cc1cn(C)nc1-c1ccccc1F	84% (inactive)	87%
COc1ccccc1/C=C/CN1CCN(Cc2ccc(F)cc2)C(CCO)C1 (stereo not given)	77% (inactive)	77%
CNC[C@H](O)c1ccc(O)c(O)c1	101% (active)	120%
CN(C)CCOCCOc1ccc(Cl)cc1Br	81% (inactive)	81%
C/C(CCc1oc2ccc(Cl)cc2c1-c1ccc(C)o1)=N\O	91% (inactive)	97%
Cc1ncoc1C(=O)N1CCCC(C(=O)c2ccc(-c3ccccc3)c(F)c2)C1 (stereo not given)	82% (inactive)	75%
O=C(NCC1CCCO1)c1ccc(OC2CCN(C(=O)C3CC3)CC2)cc1 (stereo not given)	83% (inactive)	76%
Cc1coc2cc3oc(=O)c(CCC(=O)O)c(C)c3cc12	105% (inactive)	107%
CC(COc1ccccc1)NC(C)C(O)c1ccc(O)cc1 (stereo not given)	104% (active)	121%
COc1ccccc1Oc1c(C)oc2c(CN3CCN(CCO)CC3)c(O)ccc2c1=O	90% (inactive)	89%
CC(=O)Nc1nc(CCC(C)C)cc2c1c(=O)oc1ccccc12	77% (inactive)	80%
Fc1ccc(C(c2ccc(F)cc2)N2CCN(C/C=C/c3ccccc3)CC2)cc1	99% (inactive)	120%
COc1ccc(CC(=O)c2c(O)cc(O)cc2O)cc1OC	83% (inactive)	82%
CN/C(=C/[N+](=O)[O-])NCCSCc1ccc(CN(C)C)o1	88% (inactive)	83%
Cc1coc2c1c(C)cc1oc(=O)c(Cc3ccccc3)c(C)c12	91% (inactive)	91%
O[C@@H](CNC[C@H](O)c1ccccc1)c1ccccc1	90% (inactive)	84%
Cc1ccc([N+](=O)[O-])cc1NC1OC(CO)C(O)C1O (stereo not given)	85% (inactive)	85%
CC1(C)C(=O)OC(c2cccs2)C2(CCCCC2)C1=O (stereo not given)	102% (inactive)	110%
N/C(=N/OS(=O)(=O)c1ccc([N+](=O)[O-])cc1)c1ccncc1	87% (inactive)	85%
COC1CCN(C(=O)c2ccc(OC3CCN(Cc4ccccn4)CC3)cc2)CC1	81% (inactive)	75%
O=C1CCCCCN1Cc1ccccc1	86% (inactive)	90%
Cn1c(=O)c2c(ncn2Cc2ccccc2)n(C)c1=O	81% (inactive)	82%
Cc1cc(C(=O)NC(CC(C)C)C(=O)O)cc(C)c1[N+](=O)[O-] (stereo not given)	73% (inactive)	71%
Nc1ccc(N)c(C(=O)O)c1	77% (inactive)	82%
CN(C)c1cc(NC(=O)CN2CCOCC2)c2ccccc2n1	91% (inactive)	88%
NCc1ccccc1COc1ccccc1	81% (inactive)	83%
O=C(O)c1ccc(OCCn2ccnc2)cc1	77% (inactive)	82%

Reference: PubChem BioAssay AID1224864 (Chung Lab, Department of Pediatrics, Emory University, 2016)
